High-throughput results: PubChem BioAssay, National Center for Advancing Translational Sciences (NCATS)
Shown are actives, neighbours in structure and some others; about 8% of the full set was active somewhere.
Marburg entry inh = inhibitors of Marburg virus binding or cell entry; Potency, µM (series often up to 37.8 µM), without a hit: at the top dose activity change, negative = inhibition, hits mostly inhibitors; hit rate 1.8% among 300,000; Marburg virus pseudotyped entry inhibition, cell reporter; AID 540276; calls by dose curve; tested in HEK293 cells; also: potency is read from the fitted curve at half-maximal effect; % is scaled to controls: 0 for no effect and ±100 for the full control effect
HCMV inh = human cytomegalovirus inhibition. HFF cells, HCMV-luciferase reporter, 72 h; active compounds read low. activity change, negative = inhibition, % at 57.5 µM. hit rate 4.5% among 410,000. AID 1259415; in the data active = activity change below about -60%; inconclusive = no clear call, values can overlap the other calls; inactive = above about -39%; also: % is scaled to controls: 0 for no effect and ±100 for the full control effect
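Human foreskin fibroblasts infected with luciferase-reporter HCMV at MOI 1 PFU/cell, compounds at two doses. Luciferase measured 72 h post infection; normalized to buffer-only basal and Salinomycin (10uM) controls.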
SARS PLP yeast = SARS-CoV PLP inhibition in yeast; S. cerevisiae expressing SARS-CoV PLpro, growth rescue; Potency, µM (doses to about 32.9 µM), for inactives: at the highest dose activity, positive = growth rescue, most hits filed as activators; hit rate 0.19% among 330,000; AID 485353; calls by dose curve; also: potency is read from the fitted curve at half-maximal effect; 0% is about no effect; nearly all actives have a fitted effect of over 55% in size
FMDV antiviral = antivirals against foot and mouth disease virus | FMDV antiviral cell-based qHTS | Potency, µM (highest dose often 57.9 µM), for the others: at the top dose activity change, negative = inhibition, actives largely listed as inhibitors | hit rate 1.2% among 410,000; calls by dose curve; tested in HEK293T cells; also: read-out not given here; potency is read from the fitted curve at half-maximal effect; % is scaled to controls: 0 for no effect and ±100 for the full control effect; nearly all actives have a fitted effect of over 45% in size
LASV entry inh = blocks Lassa virus binding to or entry into cells | hit rate 1.2% among 300,000 | Lassa virus pseudotype entry inhibition, cell reporter | Potency, µM (top dose mostly 37.9 µM), for the others: top-dose activity change, negative = inhibition, most hits filed as inhibitors | AID 540256; calls by dose curve; tested in HEK293 cells; also: potency is read from the fitted curve at half-maximal effect; % is scaled to controls: 0 for no effect and ±100 for the full control effect; nearly all actives have a fitted effect of over 50% in size
HCV inh = HCV inhibition; Huh7.5.1 HCVcc-Cre infection, luciferase reporter, 44 h; Potency, µM (titrated, usually from 41.8 µM), for inactives: top-dose activity change, negative = inhibition, most hits filed as inhibitors; hit rate 3.4% among 340,000; active = well fitted inhibition curve with a large enough effect; inconclusive = small, poorly fitted or top-dose-only effect, or another doubt; inactive = no such curve, though single readings can be large or run the other way; also: potency is read from the fitted curve at half-maximal effect; % is scaled to controls: 0 for no effect and ±100 for the full control effect
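HCVcc-Cre virus at an moi near 0.5 was added right after compound to cells cultured 4 h from seeding (1,000 cells/well). Luciferase activity was determined 44 h later, 15 min after substrate addition at RT.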
Active calls of the source: *; ? = inconclusive; . = no result shown; [ ] = remark or other dose.

SMILES | Marburg entry inh | HCMV inh | SARS PLP yeast | FMDV antiviral | LASV entry inh | HCV inh
Cc1cc(-c2nc3ncccc3o2)ccc1NC(=O)c1ccc(Cl)cc1 | 4%[46.1 µM] | -6 | . | -18% | -1%[46.1 µM] | .
CCOC(=O)CC(NC(=O)c1ccco1)c1ccc(C)cc1 (centres undefined) | -5% | -3 | 1% | -5% | 9% | -6%
CCc1ccc(NC(=O)CSc2nncn2-c2cccnc2)cc1 | ? | 39 | 1% | 89% | ? | 15%
COc1ccc(-c2[nH]ncc2-c2ccc3c(c2)OCCO3)c(O)c1 | -14%[46.1 µM] | -82* | . | ? | ? | ?
CCC(=O)N1c2ccc(S(=O)(=O)N3CCN(c4ccc([N+](=O)[O-])cc4)CC3)cc2CC1C (centres undefined) | . | ? | -5% | ? | . | ?
CCc1c(C)nc2ncnn2c1NCCc1ccc(OC)cc1 | ? | -92* | -1% | 11µM* | ? | 5.6µM*
CC(=O)N(C)CC#CCN1CCCC(CO)C1 (centres undefined) | . | -61* | . | -12% | . | .
CC(=O)c1ccc(N2CCN(Cc3cc(=O)n4c(-c5ccccc5)csc4n3)CC2)cc1 | -24%[46.1 µM] | 10 | . | -25% | ? | 13µM*
Cc1cc(/C=C2\SC(=Nc3ccc(F)cc3)NC2=O)c(C)n1-c1ccc(S(N)(=O)=O)cc1 | ? | -84* | -4% | 35µM* | ? | 3.5µM*
CCOC(=O)c1c(NC(=O)C[n+]2ccc(Cc3ccccc3)cc2)sc(C)c1C | ? | -38 | 0% | -27% | -21%[46.1 µM] | 1.3µM*
N#CC(C#N)=c1ccc2c(c1)N1C3=C(CCCC3)CC3CCCCC31N=2 (centres undefined) | -16%[46.1 µM] | -95* | 1% | 40µM* | 11% | 0%
Cc1cc(C)cc(OCC(O)CN2CCN(C(=O)c3ccco3)CC2)c1 (centres undefined) | 1%[46.1 µM] | -37 | 1% | -4% | 0%[46.1 µM] | 6%
Cc1cccc(C(=O)N2CCc3cc(-c4csc(NC(=O)CN5CCCC5)n4)ccc32)c1 | ? | -26 | 0% | ? | . | ?
COc1ccc(CCNC(=O)Cc2c(C)c3cc(OC)c(OC)cc3oc2=O)cc1 | -18%[46.1 µM] | -16 | . | 5% | 0%[46.1 µM] | .
Cc1oc(-c2cccc(NC(=O)C3CCCN(C)C3)c2)nc1CNC(=O)c1coc2c1C(=O)CCC2 (centres undefined) | . | . | . | -3% | . | .
COc1ccc(-c2nc3cc(F)ccc3cc2CN(C(=O)c2cccs2)C2CC2)cc1 | . | . | . | -11% | . | .
Cc1nc2c(-c3ccccc3)c(C)nn2c(C)c1CCC(=O)NCc1ccc(Cl)cc1 | 6%[46.1 µM] | 9 | . | ? | 24%[46.1 µM] | .
COc1ccccc1Nc1c2c(nc3ccccc13)CCC2 | ? | -68* | 0% | -26% | ? | ?
CN1C2Cc3c(n(C)c4ccccc34)C1CC=C2CO (centres undefined) | . | -1 | 1% | -8% | . | 4%
COc1ccc(-n2c(/C=C/c3ccc(O)cc3)nc3ccccc3c2=O)cc1 | . | ? | -2% | ? | . | ?
Cc1cc(=O)oc2c3c(cc(OCC(=O)Nc4cccnc4)c12)OC(C)(C)CC3 | . | 2 | -4% | -21% | . | ?
CC(O)C1C=CC=CC(=O)OC2CC3OC4C5OC5(C)CCC4(COC(=O)C4OC4(C)C(O)CO1)C2(C)C31CO1 (centres undefined) | ? | -96* | . | . | . | .
CCc1ccc(NC(=O)c2nc(S(=O)(=O)Cc3ccccc3)ncc2Cl)cc1 | . | -100* | -44% | . | . | .
CCC/C(=C1/c2ccccc2C(=O)N1c1ccccc1)c1ccc(C=O)o1 | . | -4 | . | . | . | .
CCOc1ccc(-n2c(C)nc3cc(C(=O)NCC4CCCO4)ccc32)cc1 (centres undefined) | ? | -35 | -3% | 2% | 5µM* | 4%
SMILES | Marburg entry inh | HCMV inh | SARS PLP yeast | FMDV antiviral | LASV entry inh | HCV inh
CSc1ccc(C2c3c(-c4ccccc4O)n[nH]c3C(=O)N2Cc2ccncc2)cc1 (centres undefined) | ? | -26 | . | -5% | ? | .
COc1cc(C2c3c(-c4cc(C)cc(C)c4O)n[nH]c3C(=O)N2CCCO)cc(OC)c1OC (centres undefined) | 3% | 38 | -1% | -17% | 8.2µM* | -10%
N=c1c2c(n(Cc3ccc(Cl)cc3Cl)c3c1CCC3)CCCC2 | ? | . | -3% | -1% | 4µM* | 10µM*
O=C(Nc1ccc(NC(=O)c2ccccc2F)cn1)c1ccco1 | 4µM* | 30 | -7% | -43% | ? | -1%
COc1ccc(/C=N/Nc2cc(N3CCCC3)nc(N3CCCC3)n2)cc1 | ? | -76* | -7% | ? | 3.2µM* | 7.1µM*
CC(C)(CCO)Nc1ncnc2onc(-c3ccc(F)cc3)c12 | -3%[46.1 µM] | -64* | 0% | -23% | 10%[46.1 µM] | 2%
COc1ccc2[nH]c(=O)c(C(c3nnnn3C3CCCC3)N(C)C3CCCCC3)cc2c1 (centres undefined) | 5.2µM* | -20 | -1% | 33% | 2% | -12%
CC(C)n1cc(/C=C/c2cc[n+](C)cc2)c2ccccc21 | 2.5µM* | -95* | 1% | ? | ? | 32µM*
CCOc1ccc(C(=O)NNC(=O)CNC(=O)c2ccc(C)s2)cc1OC | . | 0 | 1% | -5% | . | 10%
Cc1ccc(CNc2nc(CN3CCNC(=O)C3)nc3ccccc23)o1 | . | . | . | 21% | . | .
N[C@H]1CC[C@@]23CCCN2C(=O)CCC[C@H]3[C@H]1Cc1ccccc1 | . | 15 | . | . | . | .
C#CCN(C[C@@H]1[C@@H](OC(=O)NC2CC2)[C@@H](OC(=O)NC2CC2)CN(C(=O)OC(C)C)N1C(=O)OC(C)C)S(=O)(=O)c1ccc(C)cc1 | . | 2 | . | -1% | . | .
CCc1ccc2c(c1)-c1ccccc1S(=O)(=O)N2CC(=O)N1CCCCC1 | ? | 55 | . | 88% | 18%[46.1 µM] | .
CCCn1c(SCc2ccc(Cl)cc2)nc2c1c(=O)[nH]c(=O)n2C | -16%[46.1 µM] | ? | -3% | ? | 16µM* | -17%
CC(C)c1ccc(Nc2nccc(-c3cnn4ncccc34)n2)cc1 | . | . | . | . | 11µM* | .
COc1ccccc1N1C(=O)N(C(C)=O)C2C1Nc1ccccc1N2C (centres undefined) | 12µM* | -26 | 0% | . | ? | ?
COC(=O)C(Cc1ccc(N(CCCl)CCCl)cc1)N=Cc1ccccc1O (centres undefined) | ? | -103* | 2% | ? | ? | ?
O=c1c2ccccc2nc(/C=C/c2ccccc2O)n1-c1ccc(Br)cc1 | . | -63* | . | ? | ? | .
CN1/C(=C/c2cc[n+](C)c3ccccc23)C=Cc2ccccc21 | 4µM* | . | -3% | 14µM* | ? | ?
CSc1nc2c(c(=O)[nH]c(=O)n2C)n1Cc1ccc(Cl)cc1 | -5% | 19 | -3% | -13% | 0% | 25µM*
Cc1sc(NC(=S)NC(=O)CCc2ccccc2)c(C(N)=O)c1C | ? | -83* | -11% | -1% | ? | ?
COc1ccc(NS(=O)(=O)c2ccc(N/N=C(\C)c3ccncc3)c([N+](=O)[O-])c2)cc1 | 6.3µM* | -67* | 21% | -13% | 12µM* | 4.5µM*
